Reference: PubChem BioAssay AID602393 (Broad Institute, 2012)
Out of some 350,000 compounds screened, about 7,000 (2%) were called active. Shown is part of a subset that was picked to be rich in actives. Unmarked numbers belong to inactive results. No stated cut-off is given here; in the data, active means activation above about 40%; inconclusive means no clear call, values can overlap the other calls; inactive means below that.

Assay: Bmi1 luciferase reporter increase in mESCs, primary screen, esBAF inhibitor project, mouse ES cells, Bmi1 luciferase knock-in, single point (AID 602393);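 further: 0% = median of the plate's neutral control wells and 100% = double that signal; a rise in the Bmi1 reporter signal indicates esBAF inhibition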
Settings: 24 h, at 12.5 µM, hits give high values, 100% = twice the neutral-well signal

Going from `CN(C)CC(=O)Nc1ccc2c(c1)[C@H]1C[C@H](CC(=O)NCc3ccc4c(c3)OCO4)O[C@@H](CO)[C@H]1O2` to `C[C@H]1CCCCO[C@@H](CN(C)Cc2ccc3c(c2)OCO3)[C@@H](C)CN([C@@H](C)CO)C(=O)c2cc(NS(=O)(=O)c3ccc(F)cc3)ccc2O1`, the reporter increase rises from 2.82% to 3.56%.

Compared with `O=C(O)CSc1nnc(-c2ccc3c(c2)OCO3)n1-c1ccccc1`, `Cn1c(SCC(=O)N2CCCC2)nnc1-c1ccc2c(c1)OCO2` is lower in reporter increase: 19.1% for the first, 1.7% for the second.

First: C[C@@H]1CCCCO[C@H](CN(C)C(=O)Cc2ccccc2)[C@H](C)CN([C@H](C)CO)C(=O)c2cc(NS(=O)(=O)c3cn(C)cn3)ccc2O1
Second: C[C@@H]1CCCCO[C@@H](CN(C)S(=O)(=O)c2cn(C)cn2)[C@@H](C)CN([C@H](C)CO)C(=O)c2cc(NC(=O)c3ccncc3)ccc2O1
The reporter increase of the first is higher: 5.86% for the first, 2.55% for the second.

First: C[C@H](CO)N1C[C@H](C)[C@@H](CN(C)Cc2cccc3c2OCCCO3)OCc2cn(nn2)CCCC1=O
Second: CC(C)CC#Cc1cnc2c(c1)C(=O)N([C@@H](C)CO)C[C@H](C)[C@@H](CN(C)Cc1ccccc1C(=O)O)O2
The reporter increase of the first is higher: -0.925% for the first, -9.83% for the second.

Going from `Cc1ccnc(NC(=O)c2ccoc2C)c1` to `Cc1occc1C(=O)Nc1cccc(Cn2cccn2)c1`, the reporter increase falls from 25.4% to 10.4%.

Compared with `C[C@@H]1CN([C@H](C)CO)C(=O)Cc2cc(NS(=O)(=O)c3ccc(Cl)cc3)ccc2O[C@@H]1CN(C)C`, `C[C@H](CO)N1C[C@H](C)[C@H](CN(C)S(C)(=O)=O)Oc2c(NC(=O)Nc3cccc4ccccc34)cccc2C1=O` is lower in reporter increase: -0.489% for the first, -0.771% for the second.

Compared with `Fc1ccccc1COc1ccccc1CNCc1ccncc1`, `O=S(=O)(NCCOc1cccc2cccnc12)c1ccc(F)cc1` is higher in reporter increase: 2.36% for the first, 11.1% for the second.

Going from `COc1cc(Cl)ccc1OCc1cc(C(=O)N(C)CCc2c(C)n[nH]c2C)no1` to `CCn1ccnc1CN(C)C(=O)c1cc(COc2ccc(Cl)cc2OC)on1`, the reporter increase falls from 14.1% to 1.62%.

Going from `CCOC(=O)C1CCCN(C(=O)c2cncc(Br)c2)C1` (stereo not given) to `CCOC(=O)CC1(NC(=O)c2cc(COc3cncc(Cl)c3)on2)CCCCC1`, the reporter increase rises from -6.09% to 2.06%.

First: C[C@@H]1CN([C@H](C)CO)C(=O)c2cc(NC(=O)Cn3cnnn3)ccc2O[C@@H]1CN(C)CC1CC1
Second: C[C@@H]1CN([C@H](C)CO)S(=O)(=O)c2ccc(C#C[C@@H](C)O)cc2O[C@H]1CN(C)CC1CC1
The reporter increase of the first is lower: -4.62% for the first, 2.12% for the second.

Going from `C[C@H](O)C#Cc1cnc2c(c1)C(=O)N([C@@H](C)CO)C[C@H](C)[C@H](CN(C)C(=O)c1ccccc1)O2` to `C[C@@H]1CN([C@@H](C)CO)C(=O)c2cc(C#CCN(C)C)cnc2O[C@@H]1CN(C)Cc1ccccn1`, the reporter increase falls from -2.39% to -9.33%.

Going from `CN1C(=O)c2cc(NC(=O)c3ccccc3)ccc2OC[C@@H]2O[C@@H](CC(=O)NC3CCCC3)CC[C@H]21` to `CO[C@@H]1CN(C)C(=O)c2cc(NS(=O)(=O)c3cccc(Cl)c3)ccc2OC[C@@H](C)NC[C@@H]1C`, the reporter increase rises from -4.47% to 3.71%.

Going from `COCCN(C[C@H]1[C@@H](c2ccccc2)[C@H](CO)N1C(=O)C1CCC1)C(C)=O` to `COc1ccccc1/C=C/C(=O)NC1CC2CCC1C2` (stereo not given), the reporter increase rises from -2.98% to 28.1%.

Going from `C[C@@H]1CN([C@H](C)CO)C(=O)c2cc(C#CC3CC3)cnc2O[C@H]1CN(C)C(=O)CC1CC1` to `C[C@H]1CN([C@@H](C)CO)S(=O)(=O)c2ccc(-c3ccncc3)cc2O[C@@H]1CN(C)C(=O)CC1CC1`, the reporter increase falls from 3.96% to -3.03%.

First: O=C(/C=C/c1ccco1)NC(=S)N1CCCCC1
Second: CC(Cc1cccs1)NC(=O)NC1CCCCC1 (stereo not given)
The reporter increase of the first is lower: 11.3% for the first, 17.1% for the second.

First: Cc1cccc(C(=O)N[C@H](C(=O)NCc2cccs2)C(C)C)c1
Second: CN1CCN(C(=O)C[C@@H]2CC[C@@H]3[C@H](COC[C@@H](O)CN3Cc3cccc(F)c3)O2)CC1
The reporter increase of the first is lower: -4.58% for the first, 0.727% for the second.

For `FC(F)(F)c1ccccc1Cc1c(-c2ccccc2)nc2c3ccccc3ccn12`, the reporter increase was 3.35%.

With `Cn1c(SCc2nc3ccccc3s2)nnc1-c1ccc2c(c1)OCO2` the reporter increase was 66.4% (active).
For `Cc1nn(C(=O)c2ccoc2C)c(N)c1-c1ccccc1`, the reporter increase was 78.5% (active).
For `Fc1ccccc1COc1cccc2cccnc12`, the reporter increase was 45.7% (active).
In the case of `COc1cc(Cl)ccc1OCc1cc(C(=O)N2CC[C@@H]3CCCC[C@H]3C2)no1`, the reporter increase is reported as 52.6% (active).
For `CCCOC1CCCN(C(=O)c2cc(COc3cncc(Cl)c3)on2)C1` (stereo not given), the reporter increase was 66.1% (active).
With `COc1ccccc1/C=C/C(=O)NC(=S)N1CCOCC1` the reporter increase was 44.4% (active).
For `CC(Cc1cccs1)NC(=O)c1cccc(Cl)c1` (stereo not given), the reporter increase was 59.9% (active).
